tim23-1 inh – growth inhibitors of tim23-1 mutant yeast, primary screen, luminescence, uHTS. S. cerevisiae tim23-1 growth, BacTiter-Glo luminescence, 24 h. inhibition, % at 20 µM. actives 1.3% (n = 330,000). AID 463212, 2010;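 active = growth inhibition of the mutant yeast at or above 50%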;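 also: temperature-sensitive mutant grown at 25 °C; plate controls were DMSO-treated mutant yeast for no effect and medium wells lacking yeast for full effect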
tim10-1 inh – growth inhibitors of tim10-1 mutant yeast, primary screen, luminescence, uHTS; S. cerevisiae tim10-1 ts strain growth, BacTiter-Glo, 24 h; AID 463190, 2010; inhibition, % at 20 µM; actives 2.2% (n = 330,000);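 active = inhibition of at least 40%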;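 also: mutant grown at 25 °C; 0% = DMSO wells with yeast and 100% = wells holding no yeast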
TIM10 inh – growth inhibitors of isogenic TIM10 control yeast, primary screen, counter-screen for tim10-1 yeast inhibitor project, luminescence, uHTS. S. cerevisiae TIM10 strain growth, BacTiter-Glo luminescence, 24 h. inhibition, % at 10 µM. actives 1.4% (n = 330,000);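 active = inhibition of 40% or more at the single tested concentration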;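 also: wild-type TIM10 isogenic control strain grown at permissive 25 °C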
V-ATPase pH – regulators of yeast V-ATPase proton pumping, primary screen, pHLuorin cytosolic pH fluorescence; AID 504577, 2011; response, % at 10 µM; S. cerevisiae; actives 0.37% (n = 350,000); in the data active = response mostly above about 7.3%, no sharp cut-off; inactive = mostly below about 5.4%; also: actives read high
PfHsp90 set2 – growth inhibition of PfHsp90-expressing yeast, primary screen, antimalarial PfHsp90 inhibitor project, S. cerevisiae, BacTiter-Glo luminescence, single point, set 2; BacTiter-Glo ATP, 48 h; yeast lacking PDR1 and PDR3 efflux regulators; inhibition, % at 9.4 µM; actives 0.32% (n = 310,000); AID 504621, 2011;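 active = every replicate shows inhibition above about 80%, whatever the replicate mean, limit read from the data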;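 also: 0% = DMSO neutral controls and 100% = 20 µM radicicol positive controls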
SKKanGAS inh – S. pyogenes SKKanGAS growth inhibitors in kanamycin, primary screen, streptokinase expression inhibitor project, SKKanGAS strain, BacTiter-Glo luminescence. 6 h. inhibition, % at 7.5 µM. actives 1.3% (n = 300,000);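 active = mean replicate score, as percent of positive control median, at least 50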;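 also: strain carries kanamycin resistance gene driven by streptokinase promoter and grows in 40 µg/ml kanamycin; loss of luminescence reflects streptokinase promoter inhibition or plain growth inhibition; 0% = median of DMSO wells and 100% = positive control at its reference dose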
The depositor's hits bear a star; . = no result given. An excerpt weighted towards active compounds, which were near 4.6% of everything screened.

SMILES | tim23-1 inh | tim10-1 inh | TIM10 inh | V-ATPase pH | PfHsp90 set2 | SKKanGAS inh
C=C(C)COc1ccc(-c2nc(N)nc(C)c2-c2ccc(OC)cc2)c(O)c1 | 7 | 11 | 14 | 3 | -16 | -19
CCCOC(=O)C(C)n1cnc2scc(-c3ccc(C)cc3)c2c1=O (stereo not drawn) | 36 | 33 | 3 | 4 | 8 | -3
CC(/C=C/c1ccc(N(C)C)cc1)=N/N=C1/NC(=O)CC(C(=O)Nc2ccc(Cl)cc2)S1 (stereo not drawn) | 18 | 33 | 24 | -4 | -10 | 95*
C[C@H](CO)N1C[C@H](C)[C@@H](CN(C)Cc2ccncc2)OCc2cnnn2CCCC1=O | . | . | . | -1 | . | .
Cc1ccc(C(=O)NC(C)C2CC3CCC2C3)c(C)c1 (stereo not drawn) | 17 | -17 | -1 | 0 | 19 | 4
CC(C)C[C@H](NC(=O)c1nc[nH]c1C(=O)NC(c1ccccc1)c1ccccc1)C(=O)OC(C)(C)C | 12 | 10 | 13 | 0 | 24 | 60*
CCN1C[C@@H]2[C@@H]3C(=O)N(C)C(=O)[C@@H]3[C@](Cc3ccccc3)(C1=O)N2C(=O)c1ccc(Br)cc1 | . | . | . | 5 | 8 | .
COc1cc(/C=N/Nc2nc3ccccc3s2)cc([N+](=O)[O-])c1O | -5 | 10 | -2 | 2 | -45 | 54*
CCc1ccc(NC(=O)COC(=O)/C(=C/c2ccccc2OC)c2ccccc2)cc1 | 13 | 12 | 7 | -1 | -17 | -6
CC(C)(C)OC(=O)[C@H](Cc1ccccc1)NC(=O)c1[nH]cnc1C(=O)Nc1cccc(Cl)c1 | 12 | 28 | 24 | 3 | 9 | 72*
CCN1C(=O)[C@H]2[C@@H](c3ccc(-c4ccc(F)cc4)c(OC)c3)N[C@@](Cc3ccccc3)(C(=O)OC)[C@H]2C1=O | 17 | 11 | 0 | -2 | . | .
CCOc1cc(Br)cc(/C=N/NC(=O)c2cccnc2)c1O | 44 | -3 | -28 | -5 | 8 | 55*
CCN(CCO)C1CC(=O)N(c2ccccc2C)C1=O (stereo not drawn) | 8 | 35 | 17 | 6 | 124* | -4
C[C@H](CO)N1C[C@H](C)[C@@H](CN(C)CC2CCCCC2)Oc2c(NC(=O)Cc3ccccc3)cccc2C1=O | 9 | 7 | 6 | -2 | -4 | .
CCc1ccc(OCC(=O)Nc2ccc(S(=O)(=O)N3CCCC3)cc2)c(Br)c1 | -4 | -2 | -8 | 9 | 14 | -1
CCOc1ccccc1OCCCC(=O)N(CC)CC(=O)Nc1c(F)cccc1F | 7 | 15 | 10 | 0 | 27 | -2
CN(C(=O)COC(=O)CCC(=O)c1ccc(F)cc1)C1CCCCC1 | 3 | 5 | -9 | 3 | . | .
CCCCNC(=O)C(=O)NC(C)CCc1ccccc1 (stereo not drawn) | 20 | 10 | 2 | 3 | . | -1
CCC(C(=O)OCC(=O)N1C(C)CCCC1C)c1ccccc1 (stereo not drawn) | 2 | 21 | -7 | 284* | -3 | 0
COc1ccc(C(=O)NC(=S)NNC(=O)c2ccccc2C)cc1 | 31 | -8 | 3 | 0 | -1 | 101*
C/C(=N\NC(=O)c1ccccc1N)c1ccc(NC(=O)Cc2ccccc2)cc1 | 7 | 0 | -1 | 0 | -10 | 67*
CC1=C(C(=O)N2CCOCC2)CC(CC(=O)NC(c2ccccc2)c2ccccc2)C(=O)N1Cc1ccc(F)cc1 (stereo not drawn) | . | . | . | 0 | . | .
Cc1cc(C(=O)c2ccc(Cl)cc2)c(NC(=O)CCl)s1 | 37 | 37 | 8 | 2 | -21 | -5
Clc1ccc(-[n+]2c(-c3cccc(Br)c3)[nH]c3nc4ccccc4nc32)cc1 | 31 | 29 | 17 | -1 | -34 | 85*
C=C(C)COc1ccc(-c2ncncc2Oc2ccc(OC)cc2)c(O)c1 | 21 | 8 | 20 | 1 | . | 55*
SMILES | tim23-1 inh | tim10-1 inh | TIM10 inh | V-ATPase pH | PfHsp90 set2 | SKKanGAS inh
Fc1ccc(CO/N=C/C2=C(Cl)c3ccccc3CC2)cc1 | 18 | 0 | 2 | -4 | -6 | 79*
COc1ccccc1NC(=O)Cc1csc(NC(=S)Nc2ccccc2)n1 | 11 | 24 | 24 | 0 | . | 48
CCn1cc(C(=O)OCC(=O)c2cc(C)n(-c3cccc(C(F)(F)F)c3)c2C)c(=O)c2ccc(C)nc21 | . | . | . | -1 | -14 | 59*
O=[N+]([O-])c1ccc(/C=N/Nc2nc(N3CCCCCC3)nc(N3CCCCCC3)n2)o1 | -1 | 36 | 19 | 1 | . | 75*
N/C(=N/OC(=O)c1ccccc1Cl)c1nonc1N | 22 | 24 | 17 | -2 | 58 | 34
O=C1C(F)=CC(COC(c2ccccc2)(c2ccccc2)c2ccccc2)OC1n1cc(F)c(=O)[nH]c1=O (stereo not drawn) | . | . | . | -1 | 102* | .
COc1cc2cnc(-c3cccnc3)cc2cc1OC | 18 | -2 | 6 | 0 | 8 | .
CC1CCCC(C)N1C(=O)COC(=O)c1ccc2ccccc2n1 (stereo not drawn) | 19 | 10 | 8 | -2 | 12 | .
O=[N+]([O-])c1ccc(O)c(-c2cc(C(F)(F)F)nc(-c3ccccc3)n2)c1 | 1 | 10 | 21 | 1 | 14 | 94*
O=C(Nc1nnc(C2=COCCO2)o1)c1ccc(Cc2ccccc2)cc1 | -69 | 32 | 11 | 0 | . | 93*
COC(=O)CC1C(=O)NCCN1C(=O)c1cc(OC)c(OC)cc1OC (stereo not drawn) | 19 | 14 | 1 | 0 | 23 | 12
O=C1CCCc2oc3c(cc(NS(=O)(=O)c4ccc5c6c(cccc46)C(=O)N5)c4ccccc43)c21 | 20 | 15 | -2 | 2 | -3 | 54*
O=C(COc1ccccc1-c1ccccc1)N/N=C/c1cccc2ccccc12 | 10 | 19 | 21 | 2 | -14 | 44
S=c1[nH]nc(-c2cc3c(s2)-c2ccccc2CC3)o1 | 34 | 23 | 6 | 4 | -91 | 73*
CCC(=O)N(CCC(Cc1ccccc1)c1ccc2c(c1)OCO2)Cc1ccccc1F (stereo not drawn) | 4 | 18 | 25 | 1 | -3 | 52*
O=[N+]([O-])c1cc(Cc2ccccc2)cc(C=Nc2ccc(N3CCOCC3)cc2)c1O | . | . | . | 7 | 106* | 11
COc1ccc(/C=c2\s/c(=C/C(=O)c3ccc(C)cc3)[nH]c2=O)cc1OC | 22 | 17 | 4 | -1 | -36 | 62*
COc1cc(-c2csc(CCn3nc(C)cc3C)n2)cc(OC)c1OC | 13 | 29 | 17 | 0 | -11 | 0
CCOC(=O)/C(=N\Nc1ccc(Cl)cc1)c1csc(Nc2ccccc2)n1 | 23 | 39 | 39 | 0 | -10 | 73*
COc1ccccc1NC(=O)C(C)OC(=O)Cc1n[nH]c(=O)c2ccccc12 (stereo not drawn) | 9 | 2 | 1 | 16* | -6 | -3
CC(C)=CCCC(C)=CCN1C(=O)CN(C)C1=O | . | . | . | -2 | . | .

Bioassay records deposited in PubChem BioAssay by several laboratories.
